Data: PubChem BioAssay AID2551 (National Center for Advancing Translational Sciences (NCATS), 2010)
“And” between values parts separate entries of the source, which are not always exact repeats. Equal entries are not always repeated. The whole screen tested about 310,000 compounds, of which about 17,000 (5.5%) were called active. Roughly 11% stayed inconclusive and do not appear here. Shown is part of a subset that was picked to be rich in actives. Values without a mark were called inactive. Calls follow the shape of the dose curve; as a rule, active = well fitted inhibition curve with a large enough effect; inconclusive = small, poorly fitted or top-dose-only effect, or effect the other way; inactive = no such curve, though single readings can be large or run the other way.

Target: Nuclear receptor ROR-gamma (Mus musculus) (UniProt P51450)
Sequence (P51450 whole entry, looked up): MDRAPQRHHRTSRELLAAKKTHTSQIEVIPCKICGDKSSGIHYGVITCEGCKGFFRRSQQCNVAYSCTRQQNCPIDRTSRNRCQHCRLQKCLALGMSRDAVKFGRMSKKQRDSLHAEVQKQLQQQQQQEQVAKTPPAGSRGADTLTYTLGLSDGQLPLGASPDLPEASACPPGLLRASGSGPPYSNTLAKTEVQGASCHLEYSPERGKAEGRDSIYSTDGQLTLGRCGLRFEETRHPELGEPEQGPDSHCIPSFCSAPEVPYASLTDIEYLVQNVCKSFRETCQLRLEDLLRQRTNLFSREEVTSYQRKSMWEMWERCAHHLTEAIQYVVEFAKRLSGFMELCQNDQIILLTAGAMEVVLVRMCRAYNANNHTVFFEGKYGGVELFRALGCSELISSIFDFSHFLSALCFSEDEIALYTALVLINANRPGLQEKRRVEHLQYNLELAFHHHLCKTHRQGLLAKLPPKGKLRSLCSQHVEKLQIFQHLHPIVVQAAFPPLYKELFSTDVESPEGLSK
Assay: qHTS for inhibitors of ROR gamma transcriptional activity; also: nearly all actives have a fitted effect of over 60% in size
Conditions: Drosophila S2 Gal4-RORgamma UAS-luciferase reporter, 20 h; series mostly up to 53.6 µM; activity change, negative = inhibition: at the top concentration
Method in brief: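 In this cell-based reporter format, copper sulfate (700 uM final) drives Gal4–ROR gamma fusion expression from a metallothionein promoter in Drosophila Schneider cells; compounds preincubated 1 hr, reporter read after 20 hr at ambient temperature.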
% is scaled to controls: 0 for no effect and ±100 for the full control effect; potency is read from the fitted curve at half-maximal effect.

| Structure (SMILES) | activity change, negative = inhibition | Potency |
| --- | --- | --- |
| COc1ccc(CCNC(=O)c2c(C)nn(-c3ccccc3)c2Cl)cc1 | 24.7% | – |
| CN(CCNC(=O)c1cc2c(-c3ccccc3F)nn(C)c2s1)C1CCCCC1 | -20.2% | – |
| CCc1[nH]nc(C(=O)N2CCCC(CO)(Cc3ccc(F)cc3F)C2)c1C (centres undefined) | 22% | – |
| CCOC(=O)c1ccccc1NS(=O)(=O)c1c(C)nc2sccn2c1=O | 35.7% | – |
| CC1CCN(CCCn2c(SCC(=O)NC3CCCC3)nc3ccccc3c2=O)CC1 | -15.6% | – |
| Cc1cc(C)cc(NC(=S)NCc2ccc(F)cc2)c1 | – | 2.51 µM (active) |
| Cc1cc2oc(=O)cc(CN3CCN(Cc4ccccc4)CC3)c2cc1C | -20.7% | – |
| COc1ccccc1NC(=O)[C@H](COCc1ccccc1)NC(=O)OC(C)(C)C | -0.0777% | – |
| COc1ccc(CNC(=O)C2CCN(S(=O)(=O)c3ccc(SC)cc3)CC2)cc1 | 31.9% | – |
| COC(=O)CN1C(=O)[C@H]2[C@@H](/C=C/c3ccccc3)N3C(=O)CN(Cc4ccccc4)C(=O)[C@@]3(Cc3ccccc3)[C@H]2C1=O | 14.6% | – |
| COc1cc(OC)c(S(=O)(=O)Nc2ccccc2C(=O)O)cc1S(=O)(=O)Nc1ccccc1C(=O)O | 21.8% | – |
| CCOC(=O)N1CCN(C(=O)COc2ccc(Cl)cc2C)CC1 | -1.24% | – |
| Cn1nccc1NC(=O)Nc1ccc(OC(F)(F)F)cc1 | 15.9% | – |
| Cc1ccc(CN(C)Cc2cc(=O)oc3cc(C)c(Cl)cc23)cc1 | -12.8% | – |
| CCOC(=O)c1c(NC(=O)c2ccc(N3CCOCC3)c([N+](=O)[O-])c2)sc(C)c1C | -0.447% | – |
| Cc1ccc(CN(CC(=O)NC2CCCCC2)C(=O)c2csnn2)cc1 | -2.84% | – |
| COC(=O)c1oc2ccc(Br)cc2c1NC(C)=O | -12.5% | – |
| CSc1ncccc1C(=O)NCc1ccccc1Cl | -1.28% | – |
| CCCc1nnc(NC(=O)c2cc(OC)cc(OC)c2)s1 | – | 11.2 µM (active) |
| CCN(CC(=O)Nc1ccc2c(c1)OCO2)S(=O)(=O)c1ccccc1 | 4.13% | – |
| COCCCNC(=S)N1CCN(c2nc(-c3cccc(OC)c3)cs2)CC1 | 19.9% | – |
| CC(=O)N1CCCc2cc(S(=O)(=O)N3CCCC(C(=O)N4CCN(c5cccc(Cl)c5)CC4)C3)ccc21 (centres undefined) | – | 5.62 µM (active) |

| Structure (SMILES) | activity change, negative = inhibition | Potency |
| --- | --- | --- |
| C=CC(=O)c1ccc2ccccc2c1 | – | 0.631 µM (active) |
| CC1CC(=O)N(CC(=O)Nc2cccc(Cl)c2)c2ccccc2S1(=O)=O (centres undefined) | -19.7% | – |
| CCOc1ccc(CNC(=O)C2CCCN(c3nnc(C)c4c(C)n(-c5ccccc5)nc34)C2)cc1 (centres undefined) | -25.4% | – |
| COC(=O)c1ccccc1NC(=O)C1CCN(C(=O)N2CCOc3ccccc32)CC1 | -18.9% | – |
| Clc1ccc(CN2CCN(/N=C/c3cccnc3)CC2)cc1 | 30.9% | – |
| CN(C)S(=O)(=O)c1cc(NC(=O)CN2C(=O)NC3(CCCc4ccccc43)C2=O)ccc1Cl (centres undefined) | 36.9% | – |
| Cc1ccc(-c2cc(C(=O)N/N=C/C=C/c3ccccc3)n[nH]2)o1 | – | 7.08 µM (active) |
| O=C(NCc1cccc(CNC(=O)Nc2cccc(O)c2)c1)Nc1cccc(O)c1 | 0.886% | – |
| CCOC(=O)c1c(NC(=S)NC)sc2c1CCCC2 | – | 0.891 µM (active) |
| CC(NC(=O)COc1ccc(-c2ccccc2)cc1)C1CCCO1 (centres undefined) | -0.806% | – |
| Cc1ccc(/C=C2\SC(=S)N(CCC(=O)Nc3ccc(O)cc3)C2=O)cc1 | -15.4% | – |
| COc1ccc(-c2nonc2NC(=O)c2oc3ccc(F)cc3c2C)cc1OC | 0% | – |
| Cc1ccc(S(=O)(=O)c2nnn3c2nc(N2CCN(c4ccccn4)CC2)c2ccccc23)cc1 | -12.8% | – |
| CC1(C)C2CCC1(C)C(OC(=O)CCn1ccnc1)C2 (centres undefined) | – | 11.2 µM (active) |
| N#Cc1ccc(Oc2cc(C(F)(F)F)nc(-c3ccccn3)n2)cc1 | 6.67% | – |
| Cc1nc2ccccc2cc1O | 10% | – |
| Cc1ccc2c(c1)N(CC(=O)N1CCCC(C)C1)C(=O)CO2 (centres undefined) | -14.2% | – |
| CCOc1ccc(-n2c(SCC(N)=O)nnc2-c2ccco2)cc1 | 29.1% | – |
| CCOc1ccc(S(=O)(=O)N2CCN=C2Cc2ccccc2)cc1C | -32.3% | – |
| O=C(CCN1CCN(c2ccccc2)CC1)NNC(=S)Nc1ccccc1 | – | 10 µM (active) |
| CC(C)CCn1c(=O)c2c(nc3n2CCCN3Cc2ccccc2)n(C)c1=O | 39.1% | – |
| CCCc1nc2ccccc2c(=O)n1/N=C/c1ccc(O)c(O)c1 | -4.72% | – |

| Structure (SMILES) | activity change, negative = inhibition | Potency |
| --- | --- | --- |
| CCN1CN(Cc2ccccc2)CNC1=S | – | 12.6 µM (active) |
| COc1ccc(C(=O)NNS(=O)(=O)c2ccc(C)cc2)cc1 | -13.6% | – |
| O=C(OCC(=O)N1CCN(C(=O)c2ccco2)CC1)c1cccc(O)c1 | 20.5% | – |
| CCc1c(C)nc(SCC(=O)NC2CCCC2)[nH]c1=O | -5.4% | – |
| O=C(NCCN1CCOC1=O)C1CCC(=O)N(CCc2ccc(Cl)cc2)C1 (centres undefined) | 3.94% | – |
| CCn1c(Cc2ccccc2)nnc1SCc1nc2ccccc2c(=O)[nH]1 | 43.4% | – |
| CCn1c2ccccc2c2cc(NC(=O)CNC)ccc21 | -24.9% | – |
| Nc1nc(CC(=O)CSc2ccc(Cl)cc2)nc(Nc2ccc(F)cc2)n1 | – | 14.1 µM (active) |
| COc1ccc(OCC(O)CN(C)C(=O)C(C)Oc2ccccc2)cc1 (centres undefined) | 11.1% | – |
| O=S(=O)(c1ccc(Br)cc1)N1CCC(c2nc3ccccc3[nH]2)CC1 | 39.6% | – |
| COc1ccc(-n2cnnc2SCC(=O)Nc2cccc(S(N)(=O)=O)c2)cc1 | -9.16% | – |
| O=C(CSCc1c(Cl)cccc1Cl)NN1C(=O)c2ccccc2C1=O | -1.68% | – |
| COc1ccc(Cc2nc(-c3ccccn3)no2)cc1OC | -6.71% | – |
| Cc1cccc(-c2c(NC(=O)c3ccco3)oc3ccc(Cl)cc3c2=O)c1 | -0.588% | – |
| CC(Sc1nnc(COc2ccccc2)n1-c1ccccc1)C(=O)O (centres undefined) | -6.73% | – |
| Cc1cc(CNC(=O)C2CCC(=O)N(CCc3ccc(Cl)cc3)C2)no1 (centres undefined) | 0.942% | – |
| Cc1cc(C)c2c(NC(=O)C3CC3)nn(C)c2n1 | 10.5% | – |
| O=C(Cc1ccccc1)Nc1cccc(NC(=O)c2ccccc2)c1 | 28.4% | – |
| CN(C(=O)c1ccccn1)c1nnc(-c2ccccn2)s1 | – | 10 µM (active) |
| Cc1cccc(/C(N)=N/OC(=O)c2ccccc2Cl)c1 | – | 0.251 µM (active) |
| Cc1nc2nc(C)c(NS(=O)(=O)c3ccc(C(C)(C)C)cc3)c(=O)n2[nH]1 | -9.88% | – |
| CCOC(=O)c1c(S(=O)(=O)Nc2ccc(CN3CCC(C)CC3)cc2)c(C)n(C)c1C | -4.59% | – |

| Structure (SMILES) | activity change, negative = inhibition | Potency |
| --- | --- | --- |
| COc1ccc(N2CCN(Cc3nnc(-c4ccccc4)o3)CC2)cc1 | 2.46% | – |
| Cc1ccc(F)cc1NC(=O)c1ccc2c(c1)OCO2 | 6.77% | – |
| S=C(Nc1ccc(Br)cc1Cl)NC1CCN(Cc2ccccc2)CC1 | – | 10 µM (active) |
| CN(Cc1ccccn1)Cc1nc(-c2ccc(Cl)cc2)no1 | -8.55% | – |
| O=C(NC(=O)c1ccccc1)Nc1ccccc1O | – | 7.08 µM (active) |
| CCOc1ccc(NS(=O)(=O)c2ccc(C)c(C(N)=O)c2)cc1 | 11.7% | – |
| CC(=O)NCCC(=O)Nc1nc(-c2ccc3c(c2)OCCO3)cs1 | 9.31% | – |
| O=C(OCc1ccc([N+](=O)[O-])cc1)C1CC(=O)N(Cc2ccccc2Cl)C1 (centres undefined) | 4.03% | – |
| Cc1cccc(N2CCN(C(C)C(=O)N3CCc4ccccc43)CC2)c1C (centres undefined) | -0.135% | – |
| Cc1ccc(NC(=O)NC(=O)c2ccccc2)cc1F | 8.25% [at 1.91 µM] | – |
| O=C(NC(=S)NC1CCSC1=O)c1ccccc1F (centres undefined) | -29.6% | – |
| O=C(CSc1nc2ccccc2s1)Nc1ccc(C(=O)O)cc1 | 12.8% | – |
| O=C(Nc1ccc(C(=O)O)cc1)/C(=C\c1ccccc1)NC(=O)c1ccc(Br)cc1 | 9.49% | – |
| CCOc1ccc(NC(=O)CCCCCN2C(=O)[C@@H]3Cc4ccccc4CN3C2=O)cc1 | -27.6% | – |
| COc1cc2c(C(=O)N(C)c3cc(Cl)ccc3OC)cn(C)c(=O)c2cc1OC | 18.1% | – |
| O=C(Nc1ccccc1)C1CC(=O)n2c(nc3ccccc32)N1 (centres undefined) | -22% | – |
| Cc1nc(-c2ccccc2)sc1-c1nnc(C2CC2)o1 | -19.7% | – |
| COCCn1c(SCC(=O)N2CCCCCC2)nc2c(c1=O)SCC2 | 4.84% | – |
| COc1cc(C(C(=O)NC2CCCC2)N(C(=O)c2ccco2)c2ccccc2C(C)=O)cc(OC)c1OC (centres undefined) | -0.826% | – |
| N=C1C(c2nc3ccccc3s2)=C(O)CN1NC(=O)c1ccc([N+](=O)[O-])cc1 | – | 2.82 µM (active) |
| O=C(O)CC(c1ccccc1F)N1Cc2ccccc2C1=O (centres undefined) | 13.5% | – |
| Fc1ccccc1/C=C1\CCCC2=C1Nc1ncnn1C2c1ccccc1F (centres undefined) | – | 2.82 µM (active) |

| Structure (SMILES) | activity change, negative = inhibition | Potency |
| --- | --- | --- |
| CCCCC1(C(=O)OCC)NC(c2ccc(O)cc2)C2C(=O)N(c3ccccc3)C(=O)C21 (centres undefined) | -1.09% | – |
| C=CCn1c(SCc2ccccc2)nc2c1c(=O)[nH]c(=O)n2C | -5.57% | – |
| O=C(Nc1ccc(N2CCCC2=O)cc1)c1cncc(Br)c1 | -16.2% | – |
| CC(=O)NC(=S)NNC(=O)c1ccc(Br)cc1 | – | 12.6 µM (active) |
| COc1ccccc1CN1CCCC(N2CCN(c3ccc(F)cc3)CC2)C1 (centres undefined) | -1.98% | – |
| OC(c1nc2ccccc2[nH]1)C(O)C(O)C(O)c1nc2ccccc2[nH]1 (centres undefined) | 20.1% | – |
| O=C(CN(Cc1ccc(Br)cc1)S(=O)(=O)c1ccccc1)NCc1ccncc1 | -11.6% | – |
| CC(C)CC(=O)NC(=S)Nc1ccc(F)cc1F | -0.129% | – |
| COc1ccc(/C=C/C(=O)c2ccc(OC)cc2O)cc1 | – | 8.91 µM (active) and 316 nM (active) |
| CCCc1ccc(-c2csc(NC(=O)Cc3cccs3)n2)cc1 | – | 12.6 µM (active) |
| CCOC(=O)N1CCN(C(=O)c2cn(C)c3ccc(S(=O)(=O)N4CCCC4)cc3c2=O)CC1 | -31.5% | – |
| OCCN1CCN(c2nnc(-c3ccccc3)c3ccccc23)CC1 | -1.93% | – |
| NC(=O)c1ccc(NC(=O)COC(=O)C(Cc2ccccc2)NC(=O)c2ccccc2)cc1 (centres undefined) | -24.2% | – |
| CC12CN(Cc3ccccc3)CC(C)(CN(Cc3ccccc3)C1)C2=NO | 2.79% | – |
| Cc1cccc(C)c1NC1=NC(=S)N(c2ccc(N(C)C)cc2)C1(C)C | – | 14.1 µM (active) |
| COc1ccc(C(=O)Nc2c(N)nc(SCC(=O)Nc3ccc(C(C)=O)cc3)[nH]c2=O)cc1 | -19.8% | – |
| Cn1cccc1/C=N/NC(=O)c1ccc(OC(F)(F)C(F)F)cc1 | – | 2 µM (active) |
| CCCC(=O)N1CCN(c2nnc(-c3ccc(C)cc3)c3ccccc23)CC1 | -3% | – |
| O=C(Nc1cc(-c2nc3ncccc3o2)ccc1Cl)c1ccco1 | -6.29% | – |
| COc1ccc(N2C(=O)C(Cc3ccccc3)NC2=S)cc1 (centres undefined) | -5.44% | – |
| CC1CC(C)CN(S(=O)(=O)c2cccc3nonc23)C1 (centres undefined) | -6.89% | – |
